From the supplement of paper PMC6555819

Assays:
Assay in all cases: PBM binding z-score (relative to random genomic background probes); higher = stronger binding; sequences stand for … in GC…GCGATTGACAGCGTAGAATGAAGG
[1] = tested on: FXR:RXRa (NR concentration 270 nM, RXRa partner concentration 90 nM)
Outline: (§1)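 Binding buffer was PBS pH 7.4 with 2% milk, 0.02% Triton X-100, 1 mM DTT, 0.2 mg/mL BSA and 0.4 mg/ml salmon testes DNA. In it, ligand-free nuclear receptor dimers were incubated 1 h on custom Agilent 4×180K protein-binding microarrays carrying double-stranded probes. Antibodies against each partner (one per run) detected binding, and z-scores were calculated against random background probes after regression normalization of scanned fluorescence.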

[2] = tested on: LXRa:RXRa (NR concentration 270 nM, RXRa partner concentration 90 nM)
Outline: as §1

[3] = tested on: LXRa homodimer (NR concentration 270 nM)
Outline: as §1

[4] = tested on: LXRb:RXRa (NR concentration 270 nM, RXRa partner concentration 90 nM)
Outline: as §1

[5] = tested on: LXRb homodimer (NR concentration 270 nM)
Outline: as §1

[6] = tested on: PPARa:RXRa (NR concentration 270 nM, RXRa partner concentration 90 nM)
Outline: as §1

[7] = tested on: PPARg:RXRa (NR concentration 180 nM, RXRa partner concentration 90 nM)
Outline: as §1

[8] = tested on: PPARg:RXRa 270nM:90nM, anti-RXR (NR concentration 270 nM, RXRa partner concentration 90 nM)
Outline: as §1

[9] = tested on: PPARg:RXRa 30nM:10nM, anti-RXR (NR concentration 30 nM, RXRa partner concentration 10 nM)
Outline: as §1

[10] = tested on: PPARg:RXRa 90nM:30nM, anti-RXR (NR concentration 90 nM, RXRa partner concentration 30 nM)
Outline: as §1

[11] = tested on: PPARg:RXRa DBDmut IVT, anti-RXR (DBD mutation: RXRa K156A/R161A, NR concentration 270 nM, RXRa partner concentration 90 nM)
Outline: as §1

[12] = tested on: PPARg:RXRa IVT, anti-PPARg (NR concentration 270 nM, RXRa partner concentration 90 nM)
Outline: as §1

[13] = tested on: PPARg DBDmut:RXRa IVT, anti-PPARg (DBD mutation: PPARg1 K132A/R137A, NR concentration 270 nM, RXRa partner concentration 90 nM)
Outline: as §1

[14] = tested on: PPARg DBDmut IVT, anti-PPARg (DBD mutation: PPARg1 K132A/R137A, NR concentration 270 nM)
Outline: as §1

[15] = tested on: PPARg homodimer (NR concentration 180 nM)
Outline: as §1

[16] = tested on: PXR:RXRa (NR concentration 270 nM, RXRa partner concentration 90 nM)
Outline: as §1

[17] = tested on: PXR homodimer (NR concentration 270 nM)
Outline: as §1

[18] = tested on: RARa:RXR (NR concentration 270 nM, RXRa partner concentration 90 nM)
Outline: as §1

[19] = tested on: RARa homodimer (NR concentration 270 nM)
Outline: as §1

[20] = tested on: RARb:RXRa (NR concentration 270 nM, RXRa partner concentration 90 nM)
Outline: as §1

Sequence | PBM binding z-score [1] | PBM binding z-score [2] | PBM binding z-score [3] | PBM binding z-score [4] | PBM binding z-score [5] | PBM binding z-score [6] | PBM binding z-score [7] | PBM binding z-score [8] | PBM binding z-score [9] | PBM binding z-score [10] | PBM binding z-score [11] | PBM binding z-score [12] | PBM binding z-score [13] | PBM binding z-score [14] | PBM binding z-score [15] | PBM binding z-score [16] | PBM binding z-score [17] | PBM binding z-score [18] | PBM binding z-score [19] | PBM binding z-score [20]
ATCTCAAGGTAAGACTCAGTTCAGTGAAGAACGC | 0.749 | 0.642 | 0.594 | 0.258 | 0.655 | 0.216 | 0.033 | 0.104 | 0.217 | 0.104 | 0.2 | 0.426 | 0.753 | 0.498 | 0.782 | 1.47 | 1.54 | 0.694 | 1.1 | 0.614
CCTTACGGGTCACGAGGTTAGAGCACGACGAGCG | 6.98 | 4.06 | 0.353 | 3.58 | 0.0179 | 5.8 | 7.39 | 6.87 | 3.49 | 6.11 | 4.55 | 5.59 | 2.76 | 1.38 | 2.96 | 4.32 | -0.124 | 5.72 | 0.978 | 4.6
TTACCAAGGAGAGCTGAGGTCGTTGATCCAACTC | 0.524 | -0.0675 | -0.298 | 0.248 | -1.1 | 0.632 | -0.233 | 0.453 | 0.297 | 0.316 | -0.667 | -0.449 | -0.504 | -0.387 | 0.217 | 1.29 | 0.364 | 0.846 | -0.664 | 0.145
TCAAACAGGTGAAGGTAACTCAGGTACGCAGTCG | 1.02 | 1.85 | 0.0857 | 1.22 | -0.218 | 1.61 | 0.959 | 2.43 | 4.26 | 3.48 | 3.03 | 1.6 | 0.098 | 0.184 | 0.662 | 0.812 | 0.0874 | 1.19 | 0.552 | 1.26
CTCGAAAGGTCGGTTGAGGTGAGTAGACGGATAA | 2.24 | 1.85 | 0.0366 | 1.44 | -0.503 | 2.76 | 0.386 | 1.51 | 0.222 | 0.586 | -0.178 | 0.996 | -0.252 | -0.747 | 0.919 | 3.03 | 0.241 | 2.71 | -0.0972 | 3.11
TGTCAAAGTTCAAAGGTAACATAAGTATCCACAC | 7.47 | 6.45 | 4.6 | 5.05 | 2.12 | 6.03 | 8.82 | 7.65 | 5.46 | 7.34 | 0.298 | 4.93 | 1.53 | 2.04 | 3.31 | 5.72 | 4.18 | 6.28 | 1.65 | 5.24
GCTAGCAGGCCATTTGGGTTACTCAATGACGGGC | -0.367 | -0.587 | -0.387 | -0.709 | -0.959 | 0.0439 | 0.457 | -0.378 | -0.68 | -0.152 | 0.933 | 0.903 | -0.422 | -0.474 | -0.558 | -0.229 | -0.482 | 0.178 | -0.714 | 0.189
